Among all 69,000 compounds or so, about 8,600 (12%) showed an effect of 50% or more. This excerpt belongs to a sample that is enriched for strong results.

The test system of this assay is Plasmodium berghei. Briefly: Screen against P. berghei liver stage (PbLuc), transformed with Luciferase, at 10uM. In kind it is functional, HepG2. The conditions noted are these: tested at 10 uM.
Take `Cc1nn2cccnc2c1C(=O)N1CCCC(n2ccnc2C)C1` (stereo not given): the INHIBITION worked out at 2.3%.
With `O=C(c1cnn2ccccc12)N1CCCC(OCc2ccccn2)C1` (stereo not given), the INHIBITION is 15.7%.
Then `CCN1CCC(NC(=O)c2ccc(F)cc2I)CC1`, with 2.7%; and `Cc1nsc(N2CCN(C(=O)Nc3cccc(F)c3)CC2)n1`, with 68.3%; and `CC(C)N1CCC(c2nccnc2Nc2ncccn2)CC1`, with 42.4%.
Turning to `O=C(NCc1nnc2n1CCC2)c1cn(-c2cccc(Br)c2)nn1`, the INHIBITION was 35.7%.
The result for `Cc1ccc(C)n1-c1c(C(=O)NCC(C)Cn2cccn2)cnn1C` (stereo not given) reads 5.36%; that for `Cn1ccnc1CN1CCC2(COCCN(S(=O)(=O)C3CC3)C2)C1` (stereo not given), 64.3%; that for `NC(=O)CN1CC2(CCC1=O)CCN(Cc1ccc(F)cc1Cl)CC2`, 31.7%.
The result for `O=C1CCN(C(=O)NCc2ccccc2Oc2ccccc2)CCN1` reads 11.4%; that for `Cc1cc(C(=O)N(C)Cc2cnn(C)c2C)n(C)n1`, 68.9%; that for `O=C(O)c1cc(C2CC2)nc2c(Cl)cnn12`, 29.2%.
The result for `Cn1cc(NC(=O)N2CCCC2c2ccccn2)ccc1=O` (stereo not given) reads -80.7%; that for `CN1CCOCC2(CCCN(C(=O)c3cn(C)cn3)C2)C1` (stereo not given), -57.7%; that for `Cc1cccc(CNC(=O)NCC2CCN(Cc3ncc[nH]3)C2)c1` (stereo not given), 4.68%.
Take `COCC(=O)N1CC(=O)c2sc(Nc3ccc(F)cc3F)nc2C1`: the INHIBITION is listed as 53%.
For `CC(Cc1cccc(Cl)c1)NC(=O)NCc1ncnn1C` (stereo not given), the INHIBITION is listed as 64.3%.
The result for `CC(C)CC(=O)NS(=O)(=O)c1ccc(C#N)cc1C(F)(F)F` reads 2.3%.
With `Cn1cc(CN2Cc3c(cnn3C)C(COCC3CC3)C2)cn1` (stereo not given), the INHIBITION is on record as 47.9%.
For the compound `O=S1(=O)NCC2(CCN(Cc3ccc(Cl)s3)C2)Oc2ncccc21` (stereo not given), the INHIBITION is given as 30%.
The result for `CC(C)n1ccnc1CNC(=O)c1cccc(CCC(C)(C)O)c1` reads 54.5%; that for `COCCCNC(=O)Cn1c(C)cc(=O)n2nc(-c3cccs3)nc12`, 49.1%.
The result for `COCCOc1ncccc1C(=O)N1CCCC1Cn1cc(C)cn1` (stereo not given) reads 15.5%.
As to `CN1CCC(N(C)C(=O)c2cnn(-c3ccccc3Br)c2N)CC1`, the INHIBITION stood at 27.3%.
Then `Cc1ccc(O)c(CN2CCCCC2CCN2CCOCC2)c1` (stereo not given), with 30.3%; and `CC(C)c1nnc2n1CCN(Cc1cc(Cl)c3c(c1)OCO3)C2`, with 33.7%.
For the compound `O=C(CN1CCCC1Cn1cncn1)NCCC1=CCCCC1` (stereo not given), the INHIBITION came out at 27.6%.
Then `Cc1ccccc1CN1C[C@H]2CC[C@@H](C1)N(CC1CCC1)C2=O`, with 28.3%; and `COCc1cc(NCc2ccccc2OC)ncn1`, with 12.6%; and `COCCN(C)C[C@@H]1CN(C(=O)c2c(F)ccc(OC)c2F)C[C@@H]1CO`, with 84.4%.
The result for `CC(C)(C)c1n[nH]cc1CNCC1CCN(CC(F)(F)F)C1` (stereo not given) reads -35.2%; that for `CCCN(Cc1ccccn1)Cc1ccccc1OC`, 45.2%; that for `COc1ccccc1-c1ccc(C(=O)N2C[C@@H]3CC[C@H]2CN(C)C3)cc1`, 58.3%.
Then `NS(=O)(=O)Cc1ccc(CNc2cncc(-n3cccn3)n2)cc1`, with 11.6%; and `CC(C)CNC(=O)[C@H]1CCS(=O)(=O)[C@@H]2CN(c3ncccn3)C[C@H]12`, with 35.8%; and `CC(C)(C)C(=O)N1CCC(n2nc(-c3ccco3)ccc2=O)CC1`, with -4.51%.
Turning to `CC(NC(=O)NCc1c(F)cccc1Cl)(C(=O)O)c1ccco1` (stereo not given), the INHIBITION is listed as 14.1%.
With `Cn1cc(CNC2CCc3c(ccc(=O)n3C)C2)cn1` (stereo not given), the INHIBITION was 18.6%.
As to `Cc1nnc([C@@H]2CC[C@@H]3[C@@H](CCN3C3CCC3)O2)o1`, the INHIBITION turned out to be 23.3%.
Turning to `O=C(Cc1ccsc1)N1C[C@@H]2COC[C@]2(COc2cccnc2)C1`, the INHIBITION turned out to be 39.4%.
The result for `c1cc(-c2n[nH]cc2-c2ccnc(N3CCCCCC3)n2)ccn1` reads 50.1%; that for `COC[C@@]12CCO[C@@H]1CCN(C(=O)COc1ccc(C)cc1)C2`, -3.52%; that for `c1cncc(-c2nccc(CN3CCCC3)n2)c1`, 51.2%.
Then `CCOc1ccccc1C(=O)N1CC(=O)N(C2CCC2)CC(O)C1` (stereo not given), with 16.9%; and `COc1cccc(Cn2cccc(C#N)c2=O)c1`, with 41.4%.
Then `Cc1cccc(CN2C(=O)CC[C@@H]3[C@H]2CCN3C(=O)c2ccsc2)n1`, with 14.8%; and `CN(C)C(=O)COC[C@@H]1CC[C@H]2[C@H](CCN2c2ccccn2)O1`, with 11.4%.
As to `COc1ccc(-n2ccc(C(=O)N(CCN(C)C)C(C)C)n2)cc1`, the INHIBITION is reported as 18.2%.
Then `COCC1CN(Cc2cc(C)on2)Cc2cnn(C)c21` (stereo not given), with -13.7%.
The result for `CN(C)Cc1ccnc(C2CN(Cc3nccs3)CCO2)n1` (stereo not given) reads 35.2%; that for `CCc1noc(CS(=O)(=O)Cc2ccccc2Cl)n1`, 52.6%.
The result for `CC1c2ncc(CN3CCN(C)CC3)n2CCN1CC1CC1` (stereo not given) reads -10.4%.
In the case of `CC(Cc1cccs1)NC(=O)CCn1cccn1` (stereo not given), the INHIBITION is 9.14%.
For the compound `O=C(c1cnc(-c2cnccn2)s1)N1CCCC1Cn1cccn1` (stereo not given), the INHIBITION turned out to be -21.5%.
The result for `CCCc1nnc(N2CCN(C3CCCC3)CC2)o1` reads 26.5%; that for `Cc1nc(C)n(C2CCCN(C(=O)c3cccc4cn[nH]c34)C2)n1` (stereo not given), 56%; that for `Cc1nc(CN2C(=O)C[C@H]3[C@H]2CCN3C2CCOCC2)cs1`, 20.1%.
`O=C(c1ccc(COc2ccc(Cl)cc2)o1)N1N=CCC1(O)C(F)(F)F` (stereo not given): the INHIBITION is reported as 89.3%.
The result for `CC(=O)N1CCCN(CCCc2ccccc2)CC1` reads 15.2%; that for `CCOCC1CN(C(=O)N2CCCC2)Cc2cnn(C)c21` (stereo not given), 21.4%; that for `CC1CCN(c2nccn3c(=O)[nH]nc23)CC1`, 16.8%.
As for `CN(CC(=O)N1CCCC1)Cc1nc2c(cnn2C)c(=O)[nH]1`, the INHIBITION is listed as 64%.
Then `NC(=O)c1ccc(C(=O)N2CCCC(n3ccnc3)C2)s1` (stereo not given), with 23.4%; and `O=C1CCC(c2ccc(Cl)cc2)=NN1CN1CCCCCC1`, with -52.7%; and `O=c1[nH]c2nc(NC3CC3)ncc2c(=O)n1-c1ccc(F)cc1`, with 13.8%.
As to `CC(=O)N1CCCCC[C@@H]2[C@@H]1[C@H](c1cccc(F)c1)CN2C(=O)C1CC1`, the INHIBITION came out at 35.85%.
The result for `Cc1cc(C)cc(CNC(c2ccccc2)c2nccn2C)c1` (stereo not given) reads 41.15%.
Take `CCC(C(=O)NC1CCCCC1)n1cccc(OC)c1=O` (stereo not given): the INHIBITION is reported as -1.83%.
Then `Cn1ccnc1C1CCN(S(=O)(=O)c2ccc3c(c2)OCCO3)CC1`, with 35.1%; and `Cc1ccc(CN2Cc3nnn(C)c3C(COCC3CC3)C2)o1` (stereo not given), with -14.7%.
Turning to `COc1ccc(CN2CCCn3nnc(COCC4CC4)c3C2)cc1`, the INHIBITION was 16.8%.
Turning to `COc1ncccc1CN1C[C@H]2C[C@@H](C(=O)NCC3CC3)N(C)[C@H]2C1`, the INHIBITION was found to be 29.7%.
Then `COc1ccc(OCCc2sc(C3(O)CCCNCC3)nc2C)cc1` (stereo not given), with 52.3%; and `Cc1ccc(F)c(S(=O)(=O)NCc2cccc(C(=O)N3CCCC3)c2)c1`, with 17.5%.
As for `Cc1noc(C)c1-c1nc(NCCN(C)C)ncc1-c1cnccn1`, the INHIBITION is on record as -56.2%.
As for `Cc1nn(-c2ncnc3[nH]cnc23)c2c1C(C(C)(C)C)CC(=O)N2` (stereo not given), the INHIBITION was determined as -4.35%.
Then `Cc1nc(COC[C@@H]2CC[C@H]3[C@H](CCN3c3ncccn3)O2)cs1`, with 46.6%.
As for `Cc1ccc(CN(CCCN2CCOCC2)Cc2[nH]cnc2C)o1`, the INHIBITION was -18.9%.
Turning to `CCc1nc(CN2CCOC(CN(C)c3cccnn3)C2)cs1` (stereo not given), the INHIBITION is reported as -4.16%.
Take `CC(CN1CCOCC1)NC(=O)NCc1ccc(Cl)s1` (stereo not given): the INHIBITION came out at -34.7%.
For the compound `N#Cc1cccnc1NCc1cccnc1N1CCCCC1`, the INHIBITION is given as 51.7%.
The result for `Cn1cncc1CN1CCC(O)(Cn2nc(-c3cccs3)oc2=O)CC1` reads 38.7%.
Turning to `CN(Cc1cncnc1)[C@H]1CN(C(=O)c2ccc[nH]2)[C@@H]2CCCO[C@@H]21`, the INHIBITION is recorded as 58.4%.
With `CN(Cc1ccccc1OC(F)(F)F)C(=O)C1CCCN(C(N)=O)C1` (stereo not given), the INHIBITION stood at -116%.
The result for `Cc1noc(C)c1CN(C)Cn1c(=O)oc2ccccc21` reads 50.4%; that for `Cn1nccc1-c1ncc2c(c1C(=O)O)CCN(Cc1ccncc1)C2`, 20.1%.
`CC(O)CN1CCC(CNCc2cccc(C(=O)N(C)C)c2)CC1` (stereo not given): the INHIBITION is on record as -38.7%.
In the case of `Cn1nc(C(C)(C)C)cc1NC(=O)Cn1ccccc1=O`, the INHIBITION was 54.3%.
As to `CS(=O)(=O)N1CCC(c2cncc(Cl)n2)CC1`, the INHIBITION is -1.16%.
The result for `Cc1cc(NC(=O)CNC2CCc3ncnn3C2)on1` (stereo not given) reads 6.67%; that for `Cc1cc(-c2cnc(NCc3ccncc3)nc2C(C)C)on1`, 94.1%; that for `COCC1CN(C(=O)CS(C)(=O)=O)Cc2ncn(CC3CC3)c21` (stereo not given), 50%.
As to `CN(CCn1ccc2ccccc21)C(=O)Cc1nnn[nH]1`, the INHIBITION came out at 62.8%.
Regarding `O=C(c1nc2c(o1)CN(CC1CC1)C2)N1CCCC1`, the INHIBITION is reported as 18.5%.
Then `COCCn1cnc2ccc(NC(=O)c3ccccn3)cc2c1=O`, with 19.4%; and `Cc1cc(N2CCCC2c2nccnc2C)ncn1` (stereo not given), with 26.8%.
The result for `Cc1ccc(C(=O)NCc2cccnc2N(C)C)o1` reads 12.35%; that for `Cc1cccc(CN2CCC3(CC2)CC(Oc2cccnc2)C3)n1`, 0.923%.
The result for `CCc1nc(C2CCCN2Cc2cc(=O)n(C)c(=O)n2C)no1` (stereo not given) reads -27.9%; that for `CCN(CCCNCc1c(C)nn(C)c1N(C)C)S(C)(=O)=O`, 0.58%; that for `O=C(Nc1ccccc1)N1CCn2c(nnc2C2CCNCC2)C1`, 11.8%.
For the compound `CCN1CCC2(CC1)CC(NC(=O)c1c[nH]cn1)c1ccccc1O2` (stereo not given), the INHIBITION turned out to be 44.8%.
The result for `CN(C)C(=O)c1nn(C)c2c1CN(Cc1ccc(F)cc1)C2` reads 31.7%.
`O=C(C1CCC2(CCN(CC3CCOCC3)CC2)O1)N1CCCC1` (stereo not given): the INHIBITION is on record as 1.34%.
Regarding `CN1C(Cn2cccn2)C[C@@H]2CN(Cc3cnn(C)c3)CC[C@@H]21` (stereo not given in full), the INHIBITION was -10.3%.
As for `CC(=O)N1CCc2nc(C3CCN(C(=O)c4ccccc4)C3)ncc2C1` (stereo not given), the INHIBITION is -29.8%.
Take `CCOC(=O)CCCNc1nc(C(C)(C)C)nc2c1cnn2C`: the INHIBITION is listed as 27.9%.
As for `C=C(C)CN1CCC(C(=O)c2cc(F)ccc2F)CC1`, the INHIBITION is on record as 5.03%.
Consider `CCc1noc(C(C)N2CCN(c3ncnc4sccc34)CC2)n1` (stereo not given), for which the INHIBITION is 61.7%.
Regarding `CCn1cc(NC(=O)c2cccc(CN3C[C@@H](C)O[C@@H](C)C3)c2)nn1`, the INHIBITION is reported as 81.3%.

The values are drawn from ChEMBL document CHEMBL4513216, “Probing the Open Global Health Chemical Diversity Library for Multistage-Active Starting Points for Next-Generation Antimalarials” (ACS Infect Dis, 2020).
